About 4,800 (77%) of roughly 6,200 compounds were called active.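 Rule for the calls: active = mean inhibition at 8 µM reaching about 37%, which flags the compound as non-specific (limit read from the data); inactive = the rest.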 So high a share suggests a set chosen from earlier hits. A selection follows.

The inhibition is the change of the read-out against control, counted positive when it falls.

The test can be described thus: luminescence decrease from intact luciferase reporter – cell-based, single concentration, SaOS-2, counter-screen for Mdm2/MdmX interaction inhibitor project, confirmation (AID 504607).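 Note: p53-null SaOS-2 cells with luciferase driven by a doxycycline-inducible promoter; compound on cells about two nights before reading with doxycycline added after day one.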 The following applies: SaOS-2 full-length luciferase counterscreen, at 8 µM, hits give high values. For orientation: In a reporter assay the amount or activity of a reporter protein is the signal.
Consider `Nc1nonc1-c1nc2ccccc2n1Cc1ccc(F)cc1`, for which the inhibition is 71.9% (active). Consider `COC(=O)CCNc1ccc2c(c1)OCCO2`, for which the inhibition is 51.5% (active). Then `CSc1nc(N(C)NC(=O)c2cccc(C)c2)c2ccccc2n1`, with 135% (active); and `Cc1ccc(OCC(O)CN2CCN(CC(O)COc3ccc(C)cc3Cl)CC2)c(Cl)c1` (configuration not stated), with 71.1% (active). As to `CC(NC(=O)c1ccc(N2CCNCC2)c([N+](=O)[O-])c1)C12CC3CC(CC(C3)C1)C2` (configuration not stated), the inhibition was 56.5% (active). To `Cc1cc(C(=O)COc2ccccc2[N+](=O)[O-])c(C)n1-c1cccc(S(=O)(=O)N2CCOCC2)c1` belongs 89.8% (active); to `Cc1cccc(-n2c(C)cc(/C=N\NC(=O)c3cccs3)c2C)c1`, 178% (active).

In the case of `Cc1ccc(-c2nn(C(C)(C)C)c3ncnc(N)c23)cc1`, the inhibition is 30.7% (inactive). To `COc1cc(SC)ccc1C(=O)Nc1nc(C)cs1` belongs 43.3% (active); to `Cn1c(C(=O)NCCCN2CCN(c3cccc(Cl)c3)CC2)cc2c(=O)n(C)c3ccccc3c21`, 61.5% (active); to `COc1cc(NC(=O)c2[nH]cnc2C(N)=O)cc(C(=O)Nc2cccc(C(F)(F)F)c2)c1`, 50% (active).

As to `COc1ccccc1N1CCN(c2ncnc3sc(C)c(-c4ccccc4)c23)CC1`, the inhibition is 80.6% (active). `O=C(CSc1nc(Nc2ccccc2)nc(N2CCOCC2)n1)Nc1cc(Cl)ccc1O`: the inhibition was 65.1% (active). Then `O=C1NC[C@@H](c2ccccc2)OC(=O)[C@H](Cc2ccc(F)cc2)CC/C=C/C[C@H]1CC(=O)N(CCO)Cc1ccccc1`, with 79% (active). To `Cn1c(=O)n(C)c2cc(C(=O)Nc3ccc4c(c3)OCO4)ccc21` belongs 56.6% (active); to `O=C(CCCCCn1c(=S)[nH]c2cc3c(cc2c1=O)OCO3)N1CCN(c2ccc(F)cc2)CC1`, 79.3% (active). With `COc1cccc2sc(N(CCCN(C)C)C(=O)C(c3ccccc3)c3ccccc3)nc12`, the inhibition was 24.8% (inactive).

Turning to `Cc1nnnn1/C(=C\c1ccccc1)C(=O)OCC(=O)N1CC2(C)CC1CC(C)(C)C2` (configuration not stated), the inhibition was 53.4% (active). Then `COc1ccc(-c2cc(C(F)(F)F)nc(S(C)(=O)=O)n2)cc1OC`, with 24.3% (inactive); and `OCCCNc1nccc(-c2cc(Nc3cccc(Cl)c3)ncn2)n1`, with 53.2% (active).

For the molecule `N/C(=N\OC(=O)c1ccc2c(c1)OCO2)c1ccc(Br)cc1`, the inhibition is 137% (active).

Consider `Cc1c(/C=N\NC(=O)c2cc3ccccc3o2)c2ccccc2n1C`, for which the inhibition is 61.8% (active).

For the molecule `COc1ccccc1C1C2=C(COC2=O)Nc2cc3c(cc21)OCO3` (configuration not stated), the inhibition was 90.3% (active). Then `OCCNc1nc(Nc2ccc(Cl)c(Cl)c2)nc2ccccc12`, with 24.3% (inactive); and `CC(=O)c1ccc(S(=O)(=O)N2CCN(C(=O)/C=C/c3ccc4ccccc4n3)CC2)cc1`, with 46.9% (active).

In the case of `O=c1oc2ccccc2cc1-c1cn(-c2ccccc2)c(=S)[nH]1`, the inhibition was 38.4% (active). To `CCOC(=O)Nc1ccc2c(c1)N(C(=O)CCCl)c1ccccc1[S@]2=O` belongs 54% (active).

Take `CN(C)CC(O)COc1ccc(C(C)(C)c2ccc(OCC(O)CN(C)C)cc2)cc1` (configuration not stated): the inhibition was 56.8% (active). For the molecule `COc1ccc(/C=C2\SC(=S)N(CCC(=O)Nc3ccccn3)C2=O)cc1OC`, the inhibition is 72.7% (active). Then `CC[C@]1(C(=O)OC)[C@H]2C(=O)N(Cc3ccccc3)C(=O)[C@H]2[C@H]2CN=C(SCc3ccccc3)N21`, with 35.8% (inactive). To `CC(=O)N1CCc2c(sc(NC(=O)CCS(=O)(=O)c3ccccc3)c2C#N)C1` belongs 57.3% (active); to `CCCC(O)(CCC)C(=O)NN(C(=O)CCl)c1cccc(C)c1`, 23.7% (inactive); to `O=C(CSc1nc2ccccc2c(=O)[nH]1)Nc1nc(-c2ccc(Br)cc2)cs1`, 47.8% (active). Then `CN(C)CCCn1c(=O)n(Cc2ccccc2)c(=O)c2c3c(sc21)CCCCC3`, with 70% (active); and `Cc1cc(Nc2cc(N3CCN(C)CC3)nc(Sc3ccc(NC(=O)C4CC4)cc3)n2)n[nH]1`, with 41.6% (active); and `CC[C@]1(O)C[C@@H]2CN(CCc3c([nH]c4ccccc34)[C@@](C(=O)OC)(c3cc4c(cc3OC)N(C)[C@H]3[C@@](O)(C(=O)OC)[C@H](OC(C)=O)[C@]5(CC)C=CCN6CC[C@]43[C@@H]65)C2)C1`, with 94.7% (active). For the molecule `CCNS(=O)(=O)c1ccc(NC(=O)Nc2cccc(C(F)(F)F)c2)cc1`, the inhibition is 53.4% (active).

As to `O=C(CCl)Nc1cccc(CP(=O)(c2ccccc2)c2ccccc2)c1`, the inhibition was 27.6% (inactive).

`CCCCCCCCn1c2c(c(=N)c3c1CCC3)CCCC2`: the inhibition is 22% (inactive). Regarding `CCOc1ccc(-c2cc(C(=O)N/N=C/c3ccc(O)cc3)c3ccccc3n2)cc1`, the inhibition is 48.3% (active). To `CCc1nc(C)cn1S(=O)(=O)c1cc([N+](=O)[O-])ccc1Cl` belongs 103% (active); to `CCOC(=O)/C=C/C(=O)OCC(=O)NC(c1ccccc1)c1ccccc1`, 56.8% (active); to `COc1ccc(-c2nn(C)c(=O)c3ccccc23)cc1NC(=O)COc1ccccc1`, 53.5% (active). Consider `Cc1cccc(-c2oc3ccc(-c4ccc5c(c4)OCO5)cc3c2C#Cc2cncn2C)c1`, for which the inhibition was 80.9% (active).

On to `Cc1ccc(C(=O)Nc2sc(Cc3ccc4c(c3)OCO4)c(C)c2C(N)=O)cc1`, for which the inhibition was 89.9% (active).

On to `Clc1ccc2c(c1)C1=C(C(c3ccncc3)O2)C(c2ccc(Br)cc2)n2ncnc2N1` (configuration not stated), for which the inhibition is 67.2% (active). Then `CC(=O)/C(=N\Nc1ccc(Cl)cc1Cl)Sc1cccc2cccnc12`, with 19.1% (inactive); and `O=C1/C(=C\c2ccccc2Cl)SC(=S)N1CCC(=O)N1CCCc2ccccc21`, with 43.1% (active). Then `O=C(CCCN1C(=O)/C(=C/c2ccccc2)SC1=S)Nc1ccc(O)cc1`, with 51.8% (active); and `O=C(Cn1nnc(-c2ccccc2)n1)N/N=C/c1ccc(-c2ccc(Cl)cc2)o1`, with 106% (active). Then `COc1cccc(/C=N/NC(=O)c2[nH]nc3c2CCc2ccccc2-3)c1O`, with 27% (inactive).

Turning to `O=[N+]([O-])/C=C/c1ccc2c(ccn2Cc2ccccc2)c1`, the inhibition is 49% (active). For `O=C(Nc1ccc(C(=O)N2CCOCC2)cc1)Nc1cccc(C(F)(F)F)c1`, the inhibition was 49.8% (active).

In the case of `O=C1[C@H]2[C@@H](c3ccc(F)cc3)N3C(=O)N(c4ccc(C(F)(F)F)cc4)C(=O)[C@@]3(Cc3ccccc3)[C@H]2C(=O)N1C1CCCCC1`, the inhibition was 48.6% (active). To `c1ccc2c(c1)CSc1sccc1C2=C1CCNCC1` belongs 44.8% (active); to `COc1ccccc1N(CC(=O)N/N=C(\C)c1ccccc1O)S(=O)(=O)c1ccc(C)cc1`, 37.3% (active). To `OC(CNCC1CCCO1)Cn1c2ccc(Br)cc2c2cc(Br)ccc21` (configuration not stated) belongs 52.2% (active); to `Oc1c(CN2CCCC2)cc(COCc2ccccc2)c2cccnc12`, 32.2% (inactive); to `COc1cccc(-n2c(SCC(=O)NC3CCCCC3)nc3n[nH]c(C)c3c2=N)c1`, 66.3% (active).

Turning to `O=C(CCNC(=O)c1ccc(Cl)cc1)NC1CCCc2ccccc21` (configuration not stated), the inhibition was 54.4% (active). Then `COc1ccc(-c2ccc(Nc3ccc(S(=O)(=O)N4CCCC4)cc3)nn2)cc1OC`, with 77.8% (active); and `C=CCn1c(C)cc(C(=O)CN2C(=O)c3ccccc3C2=O)c1C`, with 103% (active). To `COc1ccc(OC)c(Nc2nc(-c3ccc(O)c(O)c3)cs2)c1` belongs 79.9% (active). With `Cc1ccc2nc(-c3ccc(Br)cc3)cn2c1`, the inhibition is 133% (active). Then `O=C(/C=C/c1ccc(OCc2c(F)cccc2Cl)cc1)N1CCOCC1`, with 27.7% (inactive); and `O=C(NC(Nc1nc2ccc([N+](=O)[O-])cc2s1)(C(F)(F)F)C(F)(F)F)c1ccccc1`, with 8.11% (inactive).

With `COc1ccc(OC)c(C2C3=C(N=c4s/c(=C\c5cccc(O)c5)c(=O)n42)c2ccccc2CC3)c1` (configuration not stated), the inhibition was 41.8% (active). For the molecule `COc1ccc(C(CCN(Cc2ccc(OC)c(OC)c2)C(=O)CCl)c2ccccc2)cc1` (configuration not stated), the inhibition was 58.4% (active). To `O=C(CCCN1C(=O)/C(=C\c2ccccc2)SC1=S)Nc1ccccc1O` belongs 30.3% (inactive); to `Cc1cccc(CS(=O)(=O)c2ncc(Cl)c(C(=O)Nc3ccc(F)cc3)n2)c1`, 51.2% (active). Then `CC[C@]1(C(=O)OC)[C@H]2C(=O)N(Cc3ccccc3)C(=O)[C@H]2[C@H]2CN=C(SCc3ccc(Cl)cc3)N21`, with 52.2% (active). To `CCc1ccc(CNC(=O)C2CCN(c3nnc(C)c4c(C)n(-c5ccc(C)cc5)nc34)CC2)cc1` belongs 23.7% (inactive). In the case of `CN(C)c1ccnc2sc3c(=O)n(Cc4ccccc4)cnc3c12`, the inhibition is 15.1% (inactive). Turning to `COc1cc(N=Cc2c(O)[nH]c3ccccc23)cc(OC)c1OC`, the inhibition is 47% (active).

Take `Cc1cc(=O)oc2cc(OCC3CC(c4ccccc4Cl)=NO3)ccc12` (configuration not stated): the inhibition was 117% (active). Then `CCOC(=O)/C(=C\c1ccc([N+](=O)[O-])cc1)C(=O)c1cc(C(C)=O)c(Nc2ccccc2)s1`, with 50.6% (active); and `O=C(Nc1nc2ccc([N+](=O)[O-])cc2s1)c1ccc(S(=O)(=O)N2CCCc3ccccc32)cc1`, with 20% (inactive); and `COc1ccc(CNc2nc(NCc3ccc(OC)cc3)c3ncn(C4CCCC4)c3n2)cc1`, with 73% (active). Then `O=C(CN1C(=O)c2ccccc2S1(=O)=O)N1CCc2ccccc21`, with 15.9% (inactive); and `Cc1ccc2nc(-c3ccncc3)cc(C(=O)Nc3ccc4c(c3)OCCO4)c2c1`, with 44.2% (active); and `COCCCNc1nc2c(-c3cccc(C)c3)nnn2c2ccc(Cl)cc12`, with 54.2% (active). To `CC(NC(=O)Nc1ccccc1)C(c1cccs1)N1CCN(c2ccccc2)CC1` (configuration not stated) belongs 58% (active); to `C/C(=N\NC(=O)c1ccccc1F)c1ccccn1`, 52.1% (active); to `Nc1nc(CC(=O)CSc2ccc(Cl)cc2)nc(Nc2ccc(F)cc2)n1`, 29.2% (inactive).

Take `COc1ccc(C2CC(c3ccccc3)=NN2C(=O)c2ccc(Cl)c([N+](=O)[O-])c2)cc1` (configuration not stated): the inhibition is 62.6% (active). To `O=C(Nc1ccc(Cl)cc1)Nc1nnc(/C=C/c2ccccc2)s1` belongs 75.8% (active). To `O=C1N/C(=C/c2cccn2-c2ccccc2)C(=O)N1c1cccc(Cl)c1` belongs 126% (active).

Source of the values: PubChem BioAssay AID504607 (Sanford-Burnham Center for Chemical Genomics, 2011).
